Most compounds without a hit are left out; they make up all but 1.2% or so of the library.
pCIP destab: lowers stability of the mouse p/CIP coactivator protein. Q05BA5. F442A p/CIP-EGFP cells, EGFP fluorescence, 16 h. decrease of EGFP signal, % at 10 µM. 0.01% of 290,000 active. AID 1984;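 active means EGFP signal decrease of at least 30% at 10 µM or well 3 SD below plate mean, unless failing retest; inactive means the rest, including hits failing retest or dose response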
GASC-1 inh: blocks human GASC-1 demethylase activity | AID 2099 | 0.069% of 330,000 active | GST-JMJD2C(1-420) H3K9me3 demethylation, DELFIA europium | inhibition, % at 2.35 µM;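 active means more than half of a compound's replicate wells show inhibition beyond 50%, single wells judged on their own value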;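 further: signal counts dimethyl H3K9 product captured on neutravidin plate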
GPR7 antag: human neuropeptides B/W receptor 1 antagonism. 1.1% of 290,000 active. AID 1861. GPR7-expressing cells, fluorescence antagonist assay. inhibition, % at 4.4 µM. P48145; in the data active means inhibition above about 16%, passing the limit was not always enough;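 further: cells stimulated with the agonist NPW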
VLA-4 inh: inhibition in a human VLA-4 binding assay | P13612 | VLA-4 expressing cells, ligand binding flow cytometry | inhibition, % (about 7 µM as worked out from the volumes in the protocol) | 0.2% of 330,000 active | AID 2557; in the data active means inhibition above about 50%
GPR7 antag conf: confirmation of human GPR7 antagonists; 52% of 2,400 active; AID 1952; GPR7-expressing cells, calcium fluorescence antagonist mode; shares compounds with GPR7 antag; inhibition, % at 4.4 µM; in the data active means inhibition above about 24%;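 further: stimulated with the GPR7 agonist NPW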
MCHR1 antag: antagonizes human MCHR1, a GPR7 antagonist counter-screen; 62% of 2,400 active; shares compounds with GPR7 antag; inhibition, % at 4.4 µM; AID 2148; MCHR1-expressing cells, fluorescence antagonist assay; in the data active means inhibition above about 22%
Hits are given with their value; i = inactive; nt = no result shown.

SMILES	pCIP destab	GASC-1 inh	GPR7 antag	VLA-4 inh	GPR7 antag conf	MCHR1 antag
COc1ccc(NC(=O)CSc2n[nH]c(C)c2[N+](=O)[O-])cc1	i	i	22	i	i	i
Cc1cc(Nc2nnnn2-c2ccccc2)n(-c2ccccc2)n1	i	i	i	i	nt	nt
CCCOC(=O)c1ccc(NC(=O)COC)cc1	i	i	i	i	nt	nt
CCN(CC)CCCN(C(=O)c1ccco1)c1nc(-c2ccc(Cl)cc2)cs1	i	i	24	i	31	38
COc1cccc(NC(=O)Nc2nc(SC(C)(C)C)ns2)c1	i	i	29	i	60	72
NS(=O)(=O)c1ccc(CCNCc2cc(Br)ccc2OCc2ccccc2F)cc1	i	i	38	i	53	76
COc1ccc(C2c3sc(=O)[nH]c3SC3C4CCC(C4)C23)cc1 (stereo not drawn)	i	i	i	i	nt	nt
CCCC(=O)Nc1nc(-c2ccc(OC)cc2)cs1	i	i	22	i	24	36
CCN(CC)c1ccc(/C=C(\C#N)C(N)=S)cc1	i	i	i	i	nt	nt
Cc1nc([N+](=O)[O-])c(SCC(N)=O)n1Cc1ccccc1	i	i	i	i	nt	nt
CN(C)c1ccc(Nc2ccc([N+](=O)[O-])cn2)cc1	i	i	24	i	41	i
CC1CCN(CCCNC(=O)c2ccc(CSCc3cccc(Cl)c3)o2)CC1	i	i	22	i	i	i
COC(=O)C1=C(CS(=O)(=O)c2cc(OC)ccc2OC)NC(=O)NC1c1ccc(O)c(OC)c1 (stereo not drawn)	i	i	i	i	nt	nt
COc1ccc(OCC(=O)Nc2ccc3c(c2)nc(CCN2CCCCC2)n3C)cc1	i	i	i	i	nt	nt
N#CC1=C(N)Oc2cc(N)ccc2C1c1ccc(F)cc1 (stereo not drawn)	i	i	i	i	nt	nt
Cc1cc(C)c(S(=O)(=O)c2ccccc2C)c(OCCN(C)C)n1	i	i	i	i	nt	nt
CCC1(C)Cc2c(sc3nc(SC)nc(NCCN(C)C)c23)CO1 (stereo not drawn)	i	i	26	i	i	i
CCn1c(SCC(=O)c2ccc(Cl)cc2)nnc1-c1cccs1	i	i	i	i	nt	nt
Cc1cccn2c(CN(C)C3CCOC3)c(C(=O)N3CCCCC3)nc12 (stereo not drawn)	i	i	i	i	nt	nt
COc1ccc(CCN=C(N)C(C)c2ccccc2)cc1OC (stereo not drawn)	i	i	i	i	nt	nt
COc1ccc2c(c1)C(C)=CC(C)(C)N2S(=O)(=O)c1ccc(NC(C)=O)cc1	i	i	24	i	32	44
O=C(N=Nc1c(O)[nH]c2ccccc12)c1cc(-c2cccs2)[nH]n1	i	i	29	i	i	29
Cc1ccc2sc(N(CCCN(C)C)C(=O)c3ccc(Br)s3)nc2c1C	i	i	41	i	51	56
N#Cc1c(N2CCCCC2)nc(N2CCCCC2)c2c1CCN(Cc1ccccc1)C2	i	i	46	i	i	i
CCC1Nc2ccccc2-c2nnc(SC)nc2O1 (stereo not drawn)	i	i	i	i	nt	nt
SMILES	pCIP destab	GASC-1 inh	GPR7 antag	VLA-4 inh	GPR7 antag conf	MCHR1 antag
Cc1ccccc1NC(=O)Cn1nnc(S(=O)(=O)c2ccc(C(C)(C)C)cc2)c1N	i	i	28	i	34	i
CC1(C)C2CCC(C2)C1(C)NC(=O)CNCC1CCCCC1 (stereo not drawn)	i	i	33	i	38	22
O=[N+]([O-])c1ccccc1Oc1ccc(S(=O)(=O)N2CCOCC2)cc1	nt	i	nt	i	nt	nt
O=C(COc1cccnc1[N+](=O)[O-])c1c[nH]c2ccccc12	i	i	i	i	nt	nt
CCn1nc(C)c(CN2CCCC(CNS(=O)(=O)c3ccc(OC)cc3)C2)c1C (stereo not drawn)	i	i	i	i	nt	nt
N/C(=N\OC(=O)COc1ccccc1)c1ccncc1	i	i	i	i	nt	nt
N/C(=N\OC(=O)COc1ccccc1)c1ccc(Cl)cc1	i	i	24	i	i	i
CC(=O)Nc1ccc(/C=N\NC(=O)CNS(=O)(=O)c2ccc([N+](=O)[O-])cc2)cc1	i	i	i	i	nt	nt
O=C(Cc1ccc(-n2cccc2)cc1)N1CCN(c2ccccc2F)CC1	i	i	27.3	i	i	i
CCC(C)c1ccc(OCC(=O)Nc2ccc3c(c2)C(=O)NC3=O)cc1 (stereo not drawn)	i	i	30	i	40	67
O=C(COc1ccc(Br)cc1CNCCc1ccccc1)NCc1ccccc1	i	i	31	i	40	54
Cc1ccc2[nH]c(C(=O)N3CCN(C(c4ccccc4)c4ccccc4)CC3)cc2c1	i	i	i	i	nt	nt
Cc1oc(S(=O)(=O)N2CCCCC2)cc1NC(=O)Nc1ccc(Cl)cc1	i	i	i	i	nt	nt
Cc1c(C(=O)N2CCN(S(=O)(=O)c3ccccc3)CC2)oc2ccc(Br)cc12	nt	nt	nt	i	nt	nt
CCNCc1cc(Br)c(OCC(=O)Nc2ccccc2)c(OC)c1	i	i	i	i	nt	nt
NS(=O)(=O)c1ccc2nc(NC(=O)Nc3ccc(F)cc3)sc2c1	i	i	34	i	50	i
O=C(N/N=C/c1cccnc1)c1ccccc1Cl	i	i	i	i	nt	nt
CN(C)c1ccc(/C=C/c2ccc3c4ccccc4ccc3[n+]2-c2ccccc2)cc1	i	nt	43	nt	79	78
CCN1CCN(Cc2ccc(NC(=O)c3ccc(C)c(NC(=O)C(=O)c4c[nH]c5ccccc45)c3)cc2C(F)(F)F)CC1	i	i	36	i	61	74
COCCn1c(CN2CCN(C(=O)c3ccco3)CC2)nc2c1c(=O)n(C)c(=O)n2C	i	i	i	i	nt	nt
Cc1cccc(C)c1NC(=O)CN(C)C(=O)C1CC(=O)N(c2cccc3ccccc23)C1 (stereo not drawn)	nt	nt	nt	i	nt	nt
Cc1ccc(N/C(N)=N/c2nc(C)cc(C)n2)cc1	i	i	75.1	i	64.4	73.4
COc1ccc(Nc2nnc(-c3ccc(O)cc3)c3ccccc23)cc1	i	i	61	i	71	74
COc1cc(OC)cc(C(=O)Nc2cccc3c2CCCC3)c1	i	i	32	i	i	i
O=C(NC(Cc1ccccc1)C(=O)O)/C(=C/c1ccc([N+](=O)[O-])cc1)NC(=O)c1ccco1 (stereo not drawn)	i	i	i	i	nt	nt
COc1ccc(OC)c(NS(=O)(=O)Cc2ccccc2)c1	i	i	i	i	nt	nt
CCCCc1ccc(-c2ccc(Br)cc2)nc1	i	i	29.8	i	i	i
Nn1c(SC/C=C/c2ccccc2)nnc1-c1cccnc1	i	i	i	i	nt	nt
CCOC(=O)N1CCC(N(C(=O)Nc2cccc(OC)c2)C(C)CC)CC1 (stereo not drawn)	i	i	32	i	i	i
Oc1ccc(Nc2nnc(-c3ccc(O)cc3)c3ccccc23)cc1	i	i	39	i	54	62

High-throughput results: PubChem, several laboratories
